# Source: PubChem (several laboratories)
# Most compounds without a hit are left out; they make up all but 2.5% or so of the library.
# aSyn UTR inh = 5' untranslated region of α-synuclein, MLPCN primary screen; alpha-synuclein 5'UTR reporter, inhibitor activity; 0.82% of 300,000 active; inhibition, % (tested at 7.5 µM); in the data active = inhibition above about 60%;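 also: H4 neuroglioblastoma cells stably carrying SNCA 5'UTR luciferase fusion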
# 697 NFkB inh = inhibitors of the PMA/ionomycin-induced NF-kB reporter in 697 B cells. 697 B-cell NF-kB luciferase reporter, 16 h. inhibition, % at 4 µM. 0.33% of 330,000 active. AID 435022; in the data active = inhibition above about 35%
# KLF5 inhibitor = suppresses KLF5 promoter-driven expression; DLD-1 KLF5 promoter-luciferase reporter, luminescence; inhibition, % at 5 µM; 0.23% of 290,000 active; AID 1700;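 active = inhibition above a per-plate limit of that plate's mean compound inhibition plus 3 SD, cut at about 60% in these data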;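 also: higher means less KLF5 promoter-driven luciferase light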
# Jurkat NFkB inh = lowers PMA/ionomycin-induced NF-kB signal in Jurkat cells | 0.53% of 330,000 active | inhibition, % at 4 µM | PMA/ionomycin-induced NF-kB luciferase reporter, luminescence; in the data active = inhibition above about 50%
# ANO1 block = mouse TMEM16A channel inhibition, primary screen; HEK293 TMEM16A/YFP iodide influx fluorescence, ionomycin; normalized B-score (activity score, 25-100; higher = stronger inhibition) at 10 µM; 1.2% of 310,000 active; AID 588511; Q8BHY3;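 active = ratio plate-corrected score three or more library SD toward inhibition, starting fluorescence score within five deviations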;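 also: score derived from kinetic fluorescence span divided by baseline fluorescence per well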
# TMEM16A act = activates or potentiates the mouse TMEM16A chloride channel; HEK293 TMEM16A/YFP-H148Q/I152L, iodide quench fluorescence; hits give low values; B-score at 10 µM; 0.3% of 340,000 active; AID 623877; Q8BHY3;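 active = fluorescence-ratio B-score plate-corrected deviation score at least 3 library SD below zero, with starting fluorescence score within 5 deviations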;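 also: channel opened by trigger with iodide after compound preincubation; score built on the fluorescence ratio of max minus min over baseline; more negative score means more quench and so TMEM16A activation or potentiation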
# Numbers stand for hits; n = inactive; x = no result given.
SMILES,aSyn UTR inh,697 NFkB inh,KLF5 inhibitor,Jurkat NFkB inh,ANO1 block,TMEM16A act
NC(=O)C1CCN(C(=O)C2CC(=O)N(c3ccc(F)cc3)C2)CC1 (stereo unspecified),n,n,n,n,n,n
O=C(C1=C[C@@H](c2csc3ccccc23)C[C@@H](OCc2ccc(CO)cc2)O1)N1CCN(Cc2ccc3c(c2)OCO3)CC1,68.8,n,n,n,n,n
COC(=O)c1cc(S(=O)(=O)NCc2cc(OC)c(OC)c(OC)c2)cn1C,n,n,n,n,n,n
COc1ccc(C(CNC(=O)c2cccc(S(=O)(=O)Nc3ccc(F)cc3)c2)N2CCCCC2)cc1 (stereo unspecified),x,x,x,x,x,n
COc1ccc(C(=O)NNC(=S)NC(=O)c2ccc(OC)cc2)cc1,n,n,n,n,n,n
COc1ccccc1C(CCN(Cc1ccccc1)C(C)=O)c1ccco1 (stereo unspecified),n,n,n,n,n,-9.15
O=C(Nc1ccc(CN2CCOCC2)cc1)c1ccc(Cl)cc1,n,n,n,n,n,n
CCOC(=O)C(CSCC(=O)c1ccc(Br)cc1)NC(=O)OC(C)(C)C (stereo unspecified),n,n,n,n,100,x
COc1cccc(CNc2ccc([N+](=O)[O-])cc2Cl)c1O,n,n,n,n,25,n
Cc1csc2c(NC3CCN(Cc4ccccc4)CC3)ncnc12,n,n,n,n,n,n
CC(=O)Nc1cccc(C(=O)OC(C)C(=O)NC(=O)NC2CCCCC2)c1 (stereo unspecified),n,n,x,n,n,n
COc1ccc(Br)cc1/C=N/Nc1cccc(C(=O)O)c1,n,n,n,n,n,n
Cc1ccc(F)c(CNC(=O)C2CCC(=O)N(Cc3ccccn3)C2)c1F (stereo unspecified),n,n,n,n,n,n
CS(=O)(=O)c1ccc(Cl)c(NC(=O)COC(=O)Cc2c[nH]c3ccccc23)c1,n,n,x,n,n,n
CCOC(=O)C1CCCN(c2nc(C)nc3c2oc2ccccc23)C1 (stereo unspecified),n,n,n,n,25,n
Cc1ccc2nc(N(CCCN(C)C)C(=O)c3cc(-c4cccs4)nc4ccccc34)sc2c1,67,n,n,n,n,n
Cc1ccc(-c2cc(C(=O)N3CCOCC3)no2)cc1,66.9,n,n,n,n,n
Cc1onc(-c2ccccc2)c1C(=O)NCc1ccco1,n,n,n,n,n,-16.3
CCOC(=O)COc1ccc2c(c1)c(C(C)=O)c(C)n2-c1ccc(OC)cc1,n,n,n,n,n,n
CN(C)c1ccc(/C=C2\C(=N)N3C(=NC2=O)Sc2cc(S(C)(=O)=O)ccc23)cc1,n,n,n,n,n,x
CN1C(=O)/C(=C/c2cn(CC(=O)N3CCCCC3)c3ccccc23)NC1=S,x,n,n,n,n,-6.2
COc1c(CC=C(C)C)cc(C2CC(=O)c3c(O)cc(O)cc3O2)c(CC=C(C)C)c1O (stereo unspecified),n,n,x,n,100,x
O=C(CCC(=O)c1cccs1)OCc1ccc([N+](=O)[O-])cc1,x,n,x,n,x,n
COc1ccccc1N1CCN(C(=O)c2oc3ccc(F)cc3c2C)CC1,n,n,n,n,n,n
COc1ccccc1C(=O)N1CCN(Cc2ccc3c(c2)OCO3)CC1,n,n,n,n,n,-14.4
SMILES,aSyn UTR inh,697 NFkB inh,KLF5 inhibitor,Jurkat NFkB inh,ANO1 block,TMEM16A act
Cc1cc(OCC(=O)NCC2CCC(C(=O)O)CC2)c2c(C)c(Cc3ccccc3)c(=O)oc2c1 (stereo unspecified),n,n,n,n,n,n
COc1ccc(N(C(=O)c2cccc([N+](=O)[O-])c2)S(=O)(=O)c2ccc3c(c2)n(C)c(=O)n3C)cc1,n,n,n,n,100,n
CSCCC1NC(=O)N(CC(=O)N2N=C(c3ccc(Cl)cc3)CC2c2ccco2)C1=O (stereo unspecified),n,n,n,n,25,n
Cc1ccc(C)c(S(=O)(=O)N2CCCCC2CCNC(=O)C(=O)NCc2ccccc2)c1 (stereo unspecified),n,n,x,n,n,n
CCc1cc2c(=O)n(-c3ccccc3)c(=S)[nH]c2s1,n,n,n,n,25,n
COc1ccccc1CNc1ccc([N+](=O)[O-])cc1C,n,n,n,n,25,n
O=C(NCCCNc1ccc(C(F)(F)F)cc1[N+](=O)[O-])c1ccc(Cl)cc1,n,n,n,n,100,n
